Several values for one entry are separate records, joined by “and”; a condition that tells them apart may be missing. Equal values may be shown once. Results filed as inconclusive are left out. Activity calls are given as the source filed them. Calls come from the whole dose curve; as a rule, active = well fitted inhibition curve with a large enough effect; inconclusive = small, poorly fitted or top-dose-only effect; inactive = flat fitted curve, though single readings scatter.
% is set by controls: 0 for no effect and ±100 for the full control effect.

The experiment deals with NIH3T3. The experiment is described as follows: Cytotoxic Profiling of Annotated Libraries Using Quantitative High-Throughput Screening (AID 1296008). Note: nearly all actives have a fitted effect of over 60% in size. Particulars: Five cell lines viability, CellTiter-Glo ATP luminescence, 48-72 h; max response: active compounds read low. The gist of the method:
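Cytotoxicity was measured as CellTiter-Glo ATP luminescence, read after 10 min at room temperature. Compound treatment of the cells lasted 48 or 72 hr at 37 degrees Celsius in a qHTS format.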
On the technique in general: In ATP-based viability assays light output follows the ATP content of the culture.
Consider `O=C1c2ccccc2C(=O)C1C(=O)C(c1ccccc1)c1ccccc1`, for which the max response was -11% (inactive).

Take `COc1cc(OC)c(OC)cc1C=O`: the max response was 2.47% (inactive) and 4.91% (inactive).

For `CC(C)(N)Cc1ccccc1Cl`, the max response was -1.53% (inactive).

`CC(C)c1cccc(C(C)C)c1O`: the max response is 0.687% (inactive).

Consider `CC(C)N(CCC(C(N)=O)(c1ccccc1)c1ccccn1)C(C)C` (stereo not given), for which the max response is -23.6% (inactive) and -1.68% (inactive).

With `C=CCC1(C(C)CC)C(=O)NC(=O)NC1=O` (stereo not given), the result was inactive.

Turning to `COc1cccc([C@@]2(O)CCCC[C@@H]2CN(C)C)c1`, the molecule was classed as inactive.

Turning to `C[N+]1(CCF)[C@@H]2CC[C@H]1CC(OC(=O)C(O)(c1ccccc1)c1ccccc1)C2` (stereo not given in full), the molecule was called inactive.

For `CCCCCCCCCC(=O)O[C@H]1CC[C@H]2[C@@H]3CCC4=CC(=O)CC[C@@H]4[C@H]3CC[C@]12C`, the max response was -3.4% (inactive).

Consider `O=C(O)CCCc1ccc(N(CCCl)CCCl)cc1`, for which the max response was -8.46% (inactive) and -0.549% (inactive).

Consider `O=c1oc2ccccc2c(O)c1Cc1c(O)c2ccccc2oc1=O`, for which the molecule was called inactive.

On to `CC(=O)C1CCOC1=O` (stereo not given), for which the outcome was inactive.

On to `O=C(O)c1ccc(=O)[nH]c1`, for which the molecule was called inactive.

Take `CCOC(=O)CC(SP(=S)(OC)OC)C(=O)OCC` (stereo not given): the max response was -6.65% (inactive) and 2.23% (inactive).

As for `CC(C)(C)NCC(O)c1cc(Cl)c(N)c(C(F)(F)F)c1` (stereo not given), the molecule was called inactive.

In the case of `C[C@]12CC[C@H]3[C@@H](CCC4=CC(=O)CC[C@@H]43)[C@@H]1CC[C@@H]2OC(=O)CCc1ccco1`, the max response is -2.06% (inactive).

Regarding `O=C(O)/C=C\C(=O)O`, the max response was -5.56% (inactive).

On to `Clc1ccccc1N1CCNCC1`, for which the molecule was called inactive.

Turning to `CN1CC[C@]23c4c5ccc(O)c4O[C@H]2[C@@H](O)C=C[C@H]3[C@H]1C5`, the max response was -4.09% (inactive).

On to `NNc1ccccc1`, for which the max response is 4.99% (inactive).

For `Nc1ccccc1`, the max response was -0.773% (inactive).

Consider `O=C1OC(c2ccc(O)c(S(=O)(=O)O)c2)(c2ccc(O)c(S(=O)(=O)O)c2)c2c(Br)c(Br)c(Br)c(Br)c21`, for which the outcome was inactive.

`CC(NC(C)(C)C)C(=O)c1cccc(Cl)c1` (stereo not given): the max response was -22.3% (inactive) and 1.31% (inactive); the molecule was called inactive.

With `COc1ccc2c3c1O[C@H]1[C@H](O)CC[C@H]4[C@@H](C2)N(C)CC[C@@]341`, the call was inactive.

On to `C#CC(O)(C=CCl)CC` (stereo not given), for which the call was inactive.

In the case of `CCCCCN(C)CCC(O)(P(=O)(O)O)P(=O)(O)O`, the molecule was classed as inactive.

As to `C[C@]12CC[C@@H]3c4ccc(OC(=O)N(CCCl)CCCl)cc4CC[C@H]3[C@@H]1CC[C@@H]2OP(=O)(O)O`, the max response is 2.9% (inactive).

For `O=c1[nH]c2ccccc2n1C1CCNCC1`, the call was inactive.

For the molecule `Oc1ccc(Cl)cc1`, the max response was 0.545% (inactive).

`NC(=O)c1cc([N+](=O)[O-])cc([N+](=O)[O-])c1`: the max response was 4.48% (inactive).

`O=C1c2ccccc2C(=O)c2ccccc21`: the max response was -2.39% (inactive).

Take `CCc1cc2c(s1)-n1c(C)nnc1CN=C2c1ccccc1Cl`: the molecule was classed as inactive.

With `CN1CC[C@]23c4c5ccc(O)c4O[C@H]2[C@@H](O)CC[C@H]3[C@H]1C5`, the max response is 0.466% (inactive).

For the molecule `C=CCN1C[C@H](C)N([C@H](c2ccc(C(=O)N(CC)CC)cc2)c2cccc(OC)c2)C[C@H]1C`, the max response is -0.106% (inactive) and 4.66% (inactive).

In the case of `COC(=O)[C@@H](N)CCCN/C(N)=N/[N+](=O)[O-]`, the max response was 1.98% (inactive).

Turning to `CC(=O)OCC1=C(C(=O)O)N2C(=O)[C@@H](N)[C@H]2SC1`, the max response is 1.92% (inactive) and 4.65% (inactive).

`C[C@]12CC[C@H]3[C@@H](CCC4=CC(=O)CC[C@@H]43)[C@@H]1CC[C@@H]2OC(=O)CCC1CCCCC1`: the molecule was classed as inactive.

In the case of `CN1C(=O)CCS(=O)(=O)C1c1ccc(Cl)cc1` (stereo not given), the max response is 2.05% (inactive) and -20.3% (inactive).

In the case of `ClCCN1CCCC1`, the molecule was called inactive.

The values above are taken from PubChem BioAssay (NCATS).
